Data published in PubChem BioAssay AID1259318 (Sanford-Burnham Center for Chemical Genomics, 2017).
Hit rate of the full screen: of about 370,000 compounds, about 3,000 (0.81%) were called active. The sample holds actives, similar compounds and a random draw of the others, so the mix is not that of the screen. Values without a mark were called inactive.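 How the source made its calls: active means activity above about 14% (limit read from the data; passing the limit was not always enough); inactive means the rest.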

These compounds were tested against Nuclear receptor subfamily 1 group D member 1 (Homo sapiens) (UniProt P20393) (assay: Rev-erbα–DNA interaction modulation – biochemical, FITC-DNA, fluorescence polarization, uHTS, primary screen (AID 1259318;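 further: 0% = DMSO wells with 35 nM protein and 100% = DMSO wells with 750 nM protein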)). Details: Rev-erbα–FITC-DNA binding, 90 min, at 10 µM, stronger effect = higher value.
Nuclear receptor subfamily 1 group D member 1 (Homo sapiens), sequence (P20393 whole entry, looked up): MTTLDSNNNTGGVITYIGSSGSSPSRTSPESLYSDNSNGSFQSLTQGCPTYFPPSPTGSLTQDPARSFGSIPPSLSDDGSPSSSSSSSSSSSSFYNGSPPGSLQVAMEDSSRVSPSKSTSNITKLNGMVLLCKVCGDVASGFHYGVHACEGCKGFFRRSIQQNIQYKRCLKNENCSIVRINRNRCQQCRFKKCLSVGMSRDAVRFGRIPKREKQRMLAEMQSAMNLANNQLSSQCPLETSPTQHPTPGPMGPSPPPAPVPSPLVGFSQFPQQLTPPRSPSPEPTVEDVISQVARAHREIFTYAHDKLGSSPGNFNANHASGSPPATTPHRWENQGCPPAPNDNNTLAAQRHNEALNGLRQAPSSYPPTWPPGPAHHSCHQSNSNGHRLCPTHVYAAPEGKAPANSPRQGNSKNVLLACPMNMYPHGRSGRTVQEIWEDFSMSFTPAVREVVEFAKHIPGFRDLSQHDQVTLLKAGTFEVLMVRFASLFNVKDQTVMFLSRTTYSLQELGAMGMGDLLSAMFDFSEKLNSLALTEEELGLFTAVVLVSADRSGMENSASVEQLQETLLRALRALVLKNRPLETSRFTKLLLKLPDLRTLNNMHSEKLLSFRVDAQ

Question: `COc1ccc(C(=O)OCc2cc(=O)n3ccsc3n2)cc1F` was tested. Which activity did it give?
Answer: 3.21%

Question: Which activity does the source give for `C=CCN1[C@H](CC(C)C)COc2cccc(N3CCCC3)c2S1(=O)=O` here?
Answer: 5.72%

Question: With `c1ccc(-c2ccnc3nc(-n4cccc4)nn23)cc1` as the compound, how does the activity read?
Answer: -4.06%

Question: For `O=S1(=O)CC(N2CCN(Cc3ccccc3F)CC2)CN1Cc1cn(Cc2ccccc2)nn1` (configuration not stated), which activity is on record?
Answer: -7.27%

Question: For `Cc1nc(SCC(=O)Nc2cc(C)on2)c2c3c(sc2n1)CCCC3`, which activity is on record?
Answer: 27% (active)

Question: For `COc1ccc2[nH]c(C(=O)Nc3ccccc3Cl)cc2c1`, which activity is on record?
Answer: 49.3% (active)

Question: With `CCCn1c(N)c(C(=O)CSc2nc3ccccc3c(=O)n2-c2ccc(OC)cc2)c(=O)[nH]c1=O` as the compound, how does the activity read?
Answer: -7.88%

Question: Which activity does the source give for `CCOC(=O)c1c(NC(=O)C2CC=CCC2C(=O)O)sc(C)c1CC` (configuration not stated) here?
Answer: -10.6%

Question: Which activity does the source give for `O=C(/C=C/c1ccc(Cl)cc1)Nc1ccc(Br)cn1` here?
Answer: -0.31%

Question: For `COc1ccccc1N1CC(C(=O)Nc2ccc(S(=O)(=O)N3CCOCC3)cc2)CC1=O` (configuration not stated), which activity is on record?
Answer: 2.07%

Question: How did the activity turn out when `COC(=O)[C@]1(C)N[C@H](c2ccc(-c3ccc(Cl)c(Cl)c3)cc2)[C@@H]2C(=O)N(C)C(=O)[C@@H]21` was run?
Answer: 2.33%

Question: With `COCCOC(=O)c1c(C)oc2cc(Br)c(OCC(N)=O)cc12` as the compound, how does the activity read?
Answer: -0.63%

Question: With `C=CCNC(=O)c1ccc2c3n(nc2c1)-c1ccc(C)cc1CO3` as the compound, how does the activity read?
Answer: 0.44%

Question: How did the activity turn out when `CCOc1ccc2c(c1)cc(CN(C(=O)CC)C1CCCCC1)c1nnnn12` was run?
Answer: -0.47%

Question: With `COc1ccc(Cl)cc1-c1cc(C(=O)Nc2cc(OC)c(OC)c(OC)c2)[nH]n1` as the compound, how does the activity read?
Answer: 0.68%

Question: How did the activity turn out when `C=C1C(C(C)C)N(C)C2=NC(c3ccccc3)CC(=O)N12` (configuration not stated) was run?
Answer: 0.81%

Question: Which activity does the source give for `CCC1(C)OC(=O)N(C)C1=O` (configuration not stated) here?
Answer: -3.1%

Question: `CCOC(=O)C1CCN(C(=O)C(C)(C)NC(=O)Nc2ccccc2Cl)CC1` was tested. Which activity did it give?
Answer: -6.49%

Question: For `Cc1ccc(NS(=O)(=O)c2ccc(-c3ccc(=O)[nH]n3)o2)c(C)c1`, which activity is on record?
Answer: 1.28%

Question: Which activity does the source give for `CCCC(=O)Nc1ncnc2c1ncn2C1O[C@@H]2COP(=O)(O)O[C@H]2[C@H]1OC(=O)CCC` (some centres not stated) here?
Answer: -3.72%

Question: How did the activity turn out when `Cc1ccc(NS(=O)(=O)c2ccc3c(c2)NC(=O)CO3)cc1` was run?
Answer: 1.74%

Question: With `COc1ccc(-n2nc3c(N4CCC(C(=O)NCc5ccccc5)CC4)nnc(C)c3c2C)cc1` as the compound, how does the activity read?
Answer: 54.2% (active)

Question: With `CCOC(=O)c1nnn(-c2nonc2OC)c1-c1ccccc1` as the compound, how does the activity read?
Answer: -1.38%

Question: How did the activity turn out when `CC(C)(C)OC(=O)C[C@@H]1C/C=C\C[C@H](CC(=O)N[C@@H](CO)Cc2ccccc2)C(=O)N[C@H](Cc2ccccc2)COC1=O` was run?
Answer: -3.46%

Question: `COc1cc(C(=O)OCc2cc(=O)n3ccsc3n2)ccc1OC(C)C` was tested. Which activity did it give?
Answer: -8.61%

Question: For `CCOc1cc(-c2conc2N)cc(OCC)c1OCC`, which activity is on record?
Answer: -2.64%

Question: With `COc1ccc(S(=O)(=O)N2CCOCC2)cc1C(=O)NC1CCCCC1` as the compound, how does the activity read?
Answer: -1.23%

Question: Which activity does the source give for `FC(F)(F)c1cccc(Cn2ccc3ccc(-c4ccc5ccn(Cc6ccccc6)c5c4)cc32)c1` here?
Answer: -9.95%

Question: How did the activity turn out when `COc1ccc(-n2c(SCC(=O)Nc3ccc(C)c(Cl)c3)nc3ccccc3c2=O)cc1` was run?
Answer: -4.51%

Question: With `COc1ccc(-c2csc(NC(=O)c3ccc(N4C(=O)CCC4=O)cc3)n2)cc1OC` as the compound, how does the activity read?
Answer: 19.3% (active)

Question: Which activity does the source give for `COc1cccc(-n2c(SCC(=O)c3c[nH]c4ccccc34)nc3ccccc3c2=O)c1` here?
Answer: 69.3% (active)

Question: For `Cc1ccc(-c2nc3c(Cl)cc(C(F)(F)F)cn3c2Cc2cccc(Cl)c2)cc1`, which activity is on record?
Answer: -1.02%

Question: How did the activity turn out when `COc1cc(OC)cc(-c2c(C#Cc3ccsc3)c3cc(-c4ccc(SC)cc4)ccc3n2C)c1` was run?
Answer: 34.1% (active)

Question: `Cc1cc(NC(=O)Cn2nc(C(F)(F)F)c3c2CCCC3)no1` was tested. Which activity did it give?
Answer: -1.28%

Question: How did the activity turn out when `CCN(CC)C(=O)CS(=O)CC(=O)Nc1cc(OCCOC)c(Cl)cc1Cl` (configuration not stated) was run?
Answer: -6.56%

Question: How did the activity turn out when `O=C1NC(c2ccccc2)=NC1(Nc1ccccn1)C(F)(F)F` (configuration not stated) was run?
Answer: -2.21%

Question: With `CCN(CC)c1ccc(/C=N/NC(=O)CNC(=O)c2cccs2)cc1` as the compound, how does the activity read?
Answer: 0.7%

Question: Which activity does the source give for `COc1ccccc1NC(=O)C(CC(=O)O)Cc1cc(C)cc(C)c1` (configuration not stated) here?
Answer: -2.91%

Question: For `CCC1(C)NC(=O)N(CC(=O)N2CCN(c3cccc(Cl)c3)CC2)C1=O` (configuration not stated), which activity is on record?
Answer: -2.92%

Question: How did the activity turn out when `O=C(NCCCN1CCCCCC1)c1ccc(N2CCCC2=O)cc1` was run?
Answer: -2.08%

Question: `CN1C(=O)c2cccc3c(N)ccc(c23)C1=O` was tested. Which activity did it give?
Answer: 275% (active)

Question: How did the activity turn out when `CC1(C)C2CC[C@]3(C)C(C(=O)C=C4[C@@H]5C[C@@](C)(C(=O)O)CC[C@]5(C)CC[C@]43C)[C@@]2(C)CC[C@@H]1O` (some centres not stated) was run?
Answer: -5.93%

Question: `CCOC(=O)c1cn[nH]c1NC(=S)Nc1ccccc1` was tested. Which activity did it give?
Answer: -3.54%

Question: How did the activity turn out when `COC(=O)c1cccc(Cn2ccc3ccc(-c4ccc5ccn(C(=O)c6ccccc6C)c5c4)cc32)c1` was run?
Answer: 40% (active)

Question: Which activity does the source give for `CCCc1nc(SCC(=O)Nc2ccc(S(=O)(=O)N(C)C)cc2)c2ccccc2n1` here?
Answer: 28% (active)

Question: `Nc1nc2c(ncn2[C@@H]2O[C@H](C(=O)N[C@H](Cc3ccccc3)C(=O)NCC3CCCCC3)[C@@H](O)[C@H]2O)c(=O)[nH]1` was tested. Which activity did it give?
Answer: 2.3%

Question: With `Cc1nn2cc(-c3ccc(Cl)cc3)cnc2c1Br` as the compound, how does the activity read?
Answer: 5.5%

Question: How did the activity turn out when `NC(N)=Nc1nc2ccc(Br)cc2c(=O)[nH]1` was run?
Answer: 20.6% (active)

Question: With `O=C(NC1CCC1)c1ccc(C#Cc2cccc(F)c2)c[n+]1[O-]` as the compound, how does the activity read?
Answer: 1.34%

Question: For `O=C(NCc1ccco1)C1CCCN(S(=O)(=O)c2ccc(Cl)s2)C1` (configuration not stated), which activity is on record?
Answer: -2.05%

Question: Which activity does the source give for `C[C@@H]1CN([C@@H](C)CO)S(=O)(=O)c2ccc(C#Cc3cccc(F)c3)cc2O[C@H]1CN(C)S(=O)(=O)c1cn(C)cn1` here?
Answer: 4.67%

Question: `COC(=O)C1=C(C)N(Cc2ccccc2C(F)(F)F)C(=NCc2ccc(OC)cc2)NC1c1cccc(C(F)(F)F)c1` (configuration not stated) was tested. Which activity did it give?
Answer: 3.37%

Question: Which activity does the source give for `CCN1/C(=C\c2ccc3ccccc3[n+]2CC)Sc2cc(C)ccc21` here?
Answer: 73.3% (active)

Question: For `CCCCN1CCN(C(=O)c2ccc3c(c2)NC(=O)C(C)(C)O3)CC1`, which activity is on record?
Answer: -3.01%

Question: Which activity does the source give for `CCOC(=O)c1c(NC(=O)CCCN2CCOCC2)sc2c1CC(C)(C)OC2` here?
Answer: 2.68%

Question: With `CCCCN(C)Cc1c(C)[nH]c2ccc(Cl)cc2c1=O` as the compound, how does the activity read?
Answer: 3.27%

Question: For `CCN1CCN(C(=O)Cn2nc(C)n3c(cc4c(OC)cccc43)c2=O)CC1`, which activity is on record?
Answer: -9.03%

Question: How did the activity turn out when `COc1ccc(CNC(=O)COC(=O)/C=C/c2ccc(S(=O)(=O)N3CCOCC3)cc2)cc1` was run?
Answer: -0.37%

Question: `O=c1ccc2c(-c3ccccc3S(=O)(=O)O)c3ccc(O)c(O)c3oc-2c1O` was tested. Which activity did it give?
Answer: -56.3%

Question: How did the activity turn out when `CC(C)(C)c1ccc(S(=O)(=O)N2CCN(C(=O)c3ccc4c(c3)C(=O)N(Cc3ccncc3)C4=O)CC2)cc1` was run?
Answer: -6.31%

Question: With `COCCn1c(C)cc(C(=O)COC(=O)/C=C/c2cccc(OC)c2)c1C` as the compound, how does the activity read?
Answer: 6.09%

Question: `O=C(COC(=O)Cn1cnc2ccccc21)Nc1cccc2c1C(=O)c1ccccc1C2=O` was tested. Which activity did it give?
Answer: -19.3%

Question: Which activity does the source give for `COc1ccc(Cl)cc1NC(=O)C1CC(=O)N(c2ccc(F)cc2)C1` (configuration not stated) here?
Answer: -2.88%

Question: How did the activity turn out when `COc1ccc(Cn2ccc3ccc(-c4ccc5ccn(Cc6ccccc6C)c5c4)cc32)cc1` was run?
Answer: 0.1%

Question: How did the activity turn out when `CCOC(=O)C1=CN(Cc2ccc(Br)cc2)S(=O)(=O)N(C)C1C` (configuration not stated) was run?
Answer: -0.38%

Question: How did the activity turn out when `Cn1sc(=O)c2cc(S(=O)(=O)NC3CC3)ccc21` was run?
Answer: -1.88%

Question: `CC(C)CC(=O)N1CCN(Cc2ccccc2Br)CC1` was tested. Which activity did it give?
Answer: 1.77%

Question: Which activity does the source give for `O=C(C1CCN(S(=O)(=O)Cc2ccccc2)CC1)N1CCCc2ccccc21` here?
Answer: -2.58%

Question: How did the activity turn out when `COc1ccc2c(c1)CCC/C2=N\OC(=O)c1ccccc1F` was run?
Answer: -4.23%

Question: For `O=C(NCc1ccc(Cl)cc1)c1cc(=O)nc2sc(-c3ccccc3)nn12`, which activity is on record?
Answer: 7.32%

Question: How did the activity turn out when `Cc1cc(C(C)(C)C)n2nc(C)c(-c3ccccc3)c2n1` was run?
Answer: 31.7% (active)

Question: How did the activity turn out when `CCC(C(=O)NC1CCCCC1)N(C(=O)c1snc(C(N)=O)c1N)c1ccc(OC)cc1OC` (configuration not stated) was run?
Answer: 2.92%

Question: Which activity does the source give for `Cc1ccc(S(=O)(=O)c2c[nH]c3ccc(Cl)cc3c2=O)cc1` here?
Answer: 136% (active)

Question: `O=C(CSc1ccc2nnc(-c3ccccc3)n2n1)N1CCCc2ccccc21` was tested. Which activity did it give?
Answer: -1.89%

Question: How did the activity turn out when `c1ccc(-c2cc(-c3nnc4sc(-c5ccccn5)nn34)[nH]n2)cc1` was run?
Answer: 22.2% (active)

Question: Which activity does the source give for `COc1ccc(N(CC(=O)NCc2ccc(F)cc2)C(=O)CCC(=O)Nc2nccs2)cc1` here?
Answer: -2.56%

Question: `CCC(C)NC(=O)c1cc(Cl)ccc1OC` (configuration not stated) was tested. Which activity did it give?
Answer: -0.16%

Question: With `Cc1[nH]c2ccccc2c1SCC(=O)Nc1nccs1` as the compound, how does the activity read?
Answer: 4.6%

Question: Which activity does the source give for `COc1ccc(-c2csc3ncnc(N4CCN(S(=O)(=O)c5cccc(F)c5)CC4)c23)cc1` here?
Answer: 3.12%

Question: Which activity does the source give for `N#Cc1ccc(-c2ccc(Cl)cc2)nc1Oc1ccc(F)cc1` here?
Answer: 6.3%

Question: `C[C@H]1CCC/C=C/C(=O)c2c(O)cc(O)cc2CC(=O)O1` was tested. Which activity did it give?
Answer: -5.09%

Question: How did the activity turn out when `CC1CC2C3CCC4=CC(=O)C=C[C@]4(C)[C@@]3(F)[C@@H](O)C[C@]2(C)[C@@]1(O)C(=O)CO` (some centres not stated) was run?
Answer: 0.08%

Question: `CCn1c(CNC(=O)c2ccco2)nnc1SCC(=O)Nc1cccc(F)c1` was tested. Which activity did it give?
Answer: -8.25%

Question: `COc1ccc(-c2nn(C)c(=O)c3ccccc23)cc1NC(=O)COc1ccccc1` was tested. Which activity did it give?
Answer: 25.4% (active)

Question: With `O=C(COC(=O)c1ccccc1SCC(=O)NC1CCCCC1)NC1CCCCC1` as the compound, how does the activity read?
Answer: 70.3% (active)

Question: How did the activity turn out when `Cc1ccc(C(=O)Oc2coc(CSc3nnc(NC(=O)c4cccs4)s3)cc2=O)cc1C` was run?
Answer: 12.7%

Question: `CC(=O)C1(C)N(O)C(C)(C)C(c2cccs2)=[N+]1[O-]` (configuration not stated) was tested. Which activity did it give?
Answer: -3.38%
